Shown are actives, neighbours in structure and some others; about 19% of the full set was active somewhere.
VP16 counter: counter-screen for ROR gamma inhibitors: Gal4-VP16 reporter; AID 2546; 310,000 compounds, 3.5% hits; Potency, µM (highest dose often 53.6 µM), without a hit: at the highest dose activity, negative = inhibition, usual class: inhibitors; Drosophila S2 Gal4-VP16 UAS-luciferase, luminescence, 20 h;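 also: Gal4-VP16 expression switched on by copper sulfate through the metallothionein promoter; nearly all actives have a fitted effect of over 50% in size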
RORg inh: blocks mouse ROR gamma transcriptional activity. P51450. Drosophila S2 Gal4-RORgamma UAS-luciferase reporter, 20 h. Potency, µM (highest dose often 53.6 µM), inactives show at the top dose activity change, negative = inhibition, most hits filed as inhibitors. 310,000 compounds, 5.4% hits; also: nearly all actives have a fitted effect of over 60% in size
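In this cell-based reporter format, copper sulfate (700 uM final) drives Gal4–ROR gamma fusion expression from a metallothionein promoter in Drosophila Schneider cells; compounds preincubated 1 hr, reporter read after 20 hr at ambient temperature.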
TDP1 cell CPT: growth inhibition of DT40 Tdp1-/-;hTDP1 cells with camptothecin (screen for TDP1 inhibitors); chicken DT40 Tdp1-/-;hTDP1 cells + 20 nM CPT, ATP luminescence, 48 h; Potency, µM (top dose mostly 46.2 µM), for the others: at the top dose activity change, negative = growth inhibition, actives largely listed as inhibitors; 420,000 compounds, 12% hits; also: nearly all actives have a fitted effect of over 55% in size
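Cell growth measured by CellTiter-Glo luminescence after a minimum 48 h, 37 C compound exposure with 20 nM CPT in Tdp1-knockout DT40 cells stably expressing hTDP1, seeded 400/well; qHTS titration format.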
TDP1 block: blocks human tyrosyl-DNA phosphodiesterase 1 | Potency, µM (top dose mostly 130 µM), for inactives: at the top dose activity change, negative = inhibition, actives largely listed as inhibitors | recombinant TDP1, AlphaScreen DNA substrate cleavage | AID 485290 | 350,000 compounds, 0.28% hits; also: nearly all actives have a fitted effect of over 40% in size
Target sequence (Q9NUW8 whole entry, looked up): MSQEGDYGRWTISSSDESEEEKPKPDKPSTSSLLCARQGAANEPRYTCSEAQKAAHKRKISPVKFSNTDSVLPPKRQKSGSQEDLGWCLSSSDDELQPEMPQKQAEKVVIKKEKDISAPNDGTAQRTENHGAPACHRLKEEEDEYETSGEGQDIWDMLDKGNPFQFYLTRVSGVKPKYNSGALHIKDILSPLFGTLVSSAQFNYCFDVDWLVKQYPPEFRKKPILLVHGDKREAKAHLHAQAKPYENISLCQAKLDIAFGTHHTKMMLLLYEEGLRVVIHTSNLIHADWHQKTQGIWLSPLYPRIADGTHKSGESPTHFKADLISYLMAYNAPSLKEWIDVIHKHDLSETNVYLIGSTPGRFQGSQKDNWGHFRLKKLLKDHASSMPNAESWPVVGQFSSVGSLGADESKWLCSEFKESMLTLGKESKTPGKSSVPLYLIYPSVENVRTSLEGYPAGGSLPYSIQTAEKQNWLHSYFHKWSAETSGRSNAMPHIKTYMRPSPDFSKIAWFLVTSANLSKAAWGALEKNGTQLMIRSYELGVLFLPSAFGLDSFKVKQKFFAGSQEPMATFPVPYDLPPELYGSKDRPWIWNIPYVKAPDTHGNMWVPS
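Enzyme-compound mixtures sat 15 min at room temperature, followed by a 5 min reaction with 15 nM final substrate and 10 min with AlphaScreen beads. Recombinant human Tdp1 was used at 1 nM final.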
DT40 TDP1 no CPT: qHTS for Inhibitors of human tyrosyl-DNA phosphodiesterase 1 (TDP1): qHTS in cells in absence of CPT. Potency, µM (highest dose often 46.2 µM), without a hit: top-dose activity change, negative = growth inhibition, usual class: inhibitors. 420,000 compounds, 15% hits. DT40 Tdp1-/- hTDP1 cells, no CPT, ATP luminescence, 48 h; also: nearly all actives have a fitted effect of over 55% in size
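Chicken DT40 Tdp1-/- cells complemented with human TDP1, screened without camptothecin (DMSO vehicle only), 400 cells/well. Compounds pin-transferred, cells incubated at 37 °C for at least 48 hr. Growth read as ATP-dependent luminescence (CellTiter-Glo, 30 min at RT).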
* hit, by the source's call; ? = inconclusive; · = not tested or not shown; [ ] = dose if it differs, or a comment. Calls follow the shape of the dose curve; as a rule, active = well fitted curve in the direction sought with a large enough effect; inconclusive = small, poorly fitted or top-dose-only effect, or another doubt; inactive = no such curve, though single readings can be large; an effect the other way counts as inactive or inconclusive. % is scaled to controls: 0 for no effect and ±100 for the full control effect; potency is read from the fitted curve at half-maximal effect.

SMILES | VP16 counter | RORg inh | TDP1 cell CPT | TDP1 block | DT40 TDP1 no CPT
O=C1C2C3C=CC(C4CC34)C2C(=O)N1/N=C/c1ccc(-c2ccc(Cl)cc2[N+](=O)[O-])o1 (centres undefined) | 0% | 26% | ? | 5% | ?
Cc1nnc(N2CCC(C(=O)NCc3ccc(F)cc3)CC2)c2nn(-c3ccc(Cl)cc3)c(C)c12 | · | · | 16µM* | -6% | ?
Cc1cc(Br)cn2c(Cc3ccsc3)c(-c3cccc(Cl)c3)nc12 | · | · | -19% | · | ?
O=C(CSc1nnc(-c2ccncc2)o1)Oc1ccccc1 | · | -4%[0.365 µM] | -1% | -3% | -9%
CC(C)C[C@H](NC(=O)c1nc[nH]c1C(=O)N[C@@H](CC(C)C)C(=O)OC(C)(C)C)C(=O)OCc1ccccc1 | 7.1µM* | 5µM* | ? | · | ?
O=C(O)c1ccc(-n2c(-c3cc(C4CC4)[nH]n3)n[nH]c2=S)cc1 | -1% | -9% | 4% | ? | 7%
CC1CCCN(C(=O)CN2C(=O)NC3(CCCCC3C)C2=O)C1 (centres undefined) | · | · | 14% | 7% | 11%
COc1cc(OC)cc(C(=O)Nc2ccc(Nc3ccccc3)cc2)c1 | -1% | 30% | 21µM* | · | ?
CCc1ccc(CN(C(=O)c2nc(SC)ncc2Cl)C2CCS(=O)(=O)C2)cc1 (centres undefined) | · | · | ? | 5% | ?
CCc1ccc(C(=O)c2ccccc2C(=O)O)s1 | -2% | 1% | -3% | 3% | 3%
Cc1cccc(-c2c3c(=O)n(C)c(=O)n(C)c3cn2C(C)(C)C)c1 | -1% | -19% | -19% | 1% | -11%
CC(C)(C)c1ccccc1OCC(=O)Nc1ccccc1C(=O)NCc1cccnc1 | 3% | 13% | ? | 10% | 16µM*
Cc1ccccc1Cn1c(CN2CCCC(C)C2)nc2c1c(=O)n(C)c(=O)n2C (centres undefined) | · | · | 8.2µM* | 2% | 5.8µM*
CC1=NN(c2ccc(C(=O)OC(C)C)cc2)C(=O)/C1=C\C=C\c1ccco1 | ? | 14µM* | ? | 0% | ?
O=C(/C=C/c1cccs1)c1ccc(N2CCOCC2)cc1 | 14µM* | 7.9µM* | ? | -1% | ?
Cn1c(O)c(N=NC(=O)Cn2c(C(F)(F)F)nc3ccccc32)c2ccccc21 | -8% | ? | 21µM* | 4% | 13µM*
Cc1ccn2c(Cc3ccccc3)c(-c3ccccc3)nc2c1 | · | · | 18µM* | · | 18µM*
CC(C)C(=O)Nc1ccc(C(=O)c2ccccc2)cc1 | 21% | 49% | 18µM* | 2% | 21µM*
O=C(Nc1ccc(Cc2ccncc2)cc1)c1ccc(N2CCOCC2)c([N+](=O)[O-])c1 | -1% | 44% | -13% | 5% | ?
COc1ccc(CN2CC(=O)N(c3ccc(Cl)cc3)C2=S)cc1OC | -3% | 14% | ? | · | ?
O=C(N[C@H]1C=C[C@H](CC(=O)N2CCCCC2)O[C@@H]1CO)c1cccc(F)c1 | · | · | -5% | · | -8%
COc1cc2c(O)cc(C(=O)O)c(-c3cc(OC)c(OC)c(OC)c3)c2cc1OC | · | · | -14% | · | 0%
Clc1ccc(-n2ncc3c(NCc4ccco4)ncnc32)cc1 | ? | -13% | ? | 3% | 15µM*
CCCCN(C(=O)c1cccc(-n2cccc2)c1)c1c(N)n(CCCC)c(=O)[nH]c1=O | · | · | -18% | -11%[0.505 µM] | -20%
N#C/C(=C/c1cccnc1)c1ccccc1 | 5% | -33% | 4% | · | -10%
SMILES | VP16 counter | RORg inh | TDP1 cell CPT | TDP1 block | DT40 TDP1 no CPT
Cc1ccc(CNc2ncccc2-c2nc(-c3ccc(Cl)cc3)no2)cc1 | · | · | -11% | 3% | -7%
CCN(CC)C(=O)Cn1cc(SCC(=O)Nc2ccccc2F)c2ccccc21 | · | · | ? | 8% | 26µM*
O=C1N(CN2CCOCC2)c2ccccc2C12OCC(CCl)O2 (centres undefined) | 3% | 33% | 3% | · | 1%
Nc1ccc(Sc2ccc([N+](=O)[O-])cc2)cc1 | -2% | 22% | ? | 5% | ?
O=C(O)c1c(-c2ccc(Cl)cc2)cn2ccccc12 | 19% | 16% | 3% | 6% | -14%
O=C(COc1ncnc2c1cnn2-c1ccccc1)Nc1ccc(S(=O)(=O)N2CCCCC2)cc1 | -4% | 27% | 16µM* | 8% | ?
Cc1cccc2cc3c(NC(=O)c4ccccn4)nn(C)c3nc12 | 4µM* | 2µM* | ? | 1% | 9.2µM*
Cc1ccc(N(CC(=O)NCc2ccc3c(c2)OCO3)C(=O)CCC(=O)Nc2ccccn2)cc1 | -6% | ? | -17% | 5%[0.0935 µM] | ?
O=C(NC1CCCC1)c1cnc2n(c1=O)CCS2 | -17% | -6% | 7% | 3% | -14%
Cc1csc(NC(=O)c2ccc(OCC3CCCO3)cc2)n1 (centres undefined) | ? | 3.5µM* | ? | 3% | ?
CC(=O)NS(=O)(=O)c1ccc(NC(=S)NC(=O)C2CCC2)cc1 | · | · | -15% | 1% | 30%
CC1Cc2ccccc2N1C(=S)NC(=O)c1ccco1 (centres undefined) | 4µM* | 4.5µM* | ? | 8% | ?
N#CCCN(C(=O)CSc1nnc(-c2ccncc2)n1C1CC1)c1ccccc1 | · | · | 2% | -2%[56.1 µM] | -15%
CN1CCN(C(=O)/C=C/c2ccc([N+](=O)[O-])cc2)CC1 | 15% | -18% | 10% | 0% | -1%
C=CCOc1nc2c(c(=O)n(C)c(=O)n2C)n1Cc1ccc(Cl)cc1 | ? | 22% | 16µM* | -2% | 15µM*
Fc1ccc(-c2nnc3sc(C4COc5ccccc5O4)nn23)cc1 (centres undefined) | -2% | 17% | ? | 4% | ?
Cc1cc(NC(=O)CSc2nnc(C)o2)no1 | 7% | -2% | 1% | 2% | 1%
COc1ccc(-c2cc(C(C)=O)c(C)n2CCC(=O)NCc2ccc(C)cc2)cc1 | · | · | ? | 7% | ?
CC(=O)Nc1ccc(NC(=O)Cn2c(=O)n(-c3ccccc3)c(=O)c3oc4ccccc4c32)cc1 | -5% | 1% | -1% | 0% | -4%
COC(=O)c1ccccc1OCCOc1ccccc1C(=O)OC | 0% | 21% | -2% | 0% | -17%
CCOC(=O)c1nc2nc(-c3cccs3)cc(C(F)(F)F)n2n1 | -5% | -14% | 8% | 11% | -9%

Screening results from PubChem.
